Assay outcomes deposited in PubChem by National Center for Advancing Translational Sciences (NCATS).
VP16 counter – Gal4-VP16 reporter inhibition counter-screen | AID 2546 | Potency, µM (highest dose often 53.6 µM), for the others: at the top dose activity, negative = inhibition, actives largely listed as inhibitors | Drosophila S2 Gal4-VP16 UAS-luciferase, luminescence, 20 h | hit rate 3.5% among 310,000;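 note: Gal4-VP16 expression switched on by copper sulfate through the metallothionein promoter; potency is the fitted concentration of half-maximal effect; % is set by controls: 0 for no effect and ±100 for the full control effect; nearly all actives have a fitted effect of over 50% in size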
RORgamma inh – ROR gamma (mouse) transcription inhibition; P51450; Drosophila S2 Gal4-RORgamma UAS-luciferase reporter, 20 h; Potency, µM (top dose mostly 53.6 µM), without a hit: top-dose activity change, negative = inhibition, usual class: inhibitors; hit rate 5.4% among 310,000; AID 2551; note: potency is the fitted concentration of half-maximal effect; % is set by controls: 0 for no effect and ±100 for the full control effect; nearly all actives have a fitted effect of over 60% in size
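ROR gamma transcriptional activity was tracked as Gal4-UAS luciferase output in stably transfected Drosophila Schneider cells, with compound added 1 hr before 700 uM copper sulfate induction and a 20 hr ambient-temperature incubation.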
Six1-Eya2 inh – blocks human Six1 binding to Eya2; Q15475+O00167; AlphaScreen GST-Six1/His-Eya2 binding, biochemical; stronger effect = lower value; activity change, % (concentration not given with the values); hit rate 0.56% among 360,000; AID 651725; in the data active = activity change below about -65%; inconclusive = mostly about -30% to -63%; note: % is set by controls: 0 for no effect and ±100 for the full control effect
Target sequence (O00167 whole entry, looked up): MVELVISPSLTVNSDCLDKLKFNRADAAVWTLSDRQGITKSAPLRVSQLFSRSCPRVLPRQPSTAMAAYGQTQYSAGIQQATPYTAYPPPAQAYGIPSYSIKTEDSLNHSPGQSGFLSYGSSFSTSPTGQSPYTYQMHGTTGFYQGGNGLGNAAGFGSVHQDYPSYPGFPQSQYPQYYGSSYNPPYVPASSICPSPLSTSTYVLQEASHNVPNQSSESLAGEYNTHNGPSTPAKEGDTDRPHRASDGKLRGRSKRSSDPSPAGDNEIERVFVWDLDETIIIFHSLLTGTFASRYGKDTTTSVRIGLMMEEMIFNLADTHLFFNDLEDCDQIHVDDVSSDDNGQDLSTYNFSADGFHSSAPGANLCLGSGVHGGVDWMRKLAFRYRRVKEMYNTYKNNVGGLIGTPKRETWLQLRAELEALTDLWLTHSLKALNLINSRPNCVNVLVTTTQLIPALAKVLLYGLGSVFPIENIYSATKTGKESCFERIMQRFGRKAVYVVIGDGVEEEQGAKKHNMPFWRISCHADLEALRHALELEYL
Target sequence (Q15475 whole entry, looked up): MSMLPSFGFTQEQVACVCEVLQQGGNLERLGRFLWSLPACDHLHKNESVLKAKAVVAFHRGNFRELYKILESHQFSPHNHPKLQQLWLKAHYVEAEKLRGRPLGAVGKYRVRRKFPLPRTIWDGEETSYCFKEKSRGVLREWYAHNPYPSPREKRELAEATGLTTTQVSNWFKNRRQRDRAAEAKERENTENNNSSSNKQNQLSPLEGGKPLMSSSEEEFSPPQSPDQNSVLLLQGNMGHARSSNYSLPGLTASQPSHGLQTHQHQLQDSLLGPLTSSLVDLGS
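Homogeneous AlphaScreen proximity assay pairing GST-Six1 with His-tagged Eya2 (added as 5X mix: 250 nM and 500 nM) in 50 mM Tris pH 8.0, 300 mM NaCl, 1 mM TCEP. Glutathione donor and nickel acceptor beads; 1 h, 37 °C, dark.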
CtBP-E1A inh – inhibitors of CtBP/E1A interaction. hit rate 0.49% among 340,000. AlphaScreen GST-E1A/His-CtBP binding, 1536-well; stronger effect = lower value. activity change, % (concentration not given with the values). AID 651724; in the data active = activity change below about -65%; inconclusive = mostly about -30% to -63%; note: % is set by controls: 0 for no effect and ±100 for the full control effect
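Homogeneous bead-based format: GST-tagged E1A captured on glutathione donor beads, His-tagged CtBP on nickel acceptor beads; compounds precede bead addition by 2 h at 37 °C.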
p53 reactivation – re-activators of mutant p53. H1299 p53-A138V BP100-luciferase reporter, luminescence, 24 h. Potency, µM (doses to about 92.2 µM), without a hit: top-dose activity change, positive = activation, actives largely listed as activators. hit rate 0.063% among 320,000. AID 504706; note: potency is the fitted concentration of half-maximal effect; % of control where 0% means no effect; nearly all actives have a fitted effect of over 45% in size
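H1299 (p53-null), stable ts p53-A138V + BP100-Luc; 1000 cells/well, Opti-MEM/10% FBS; cpd 4 pt, 1:5; 24 h, 37 deg C, 5% CO2; detection reagent 10 min RT; luminescence.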
* marks the source's active call; other numbers are inactive results; u = inconclusive; x = not tested or not shown; [ ] = another dose, or the depositor's remark. This is a sample that favours compounds with a hit; in the whole collection about 5.4% have one here. Unless noted, calls come from the whole dose curve; as a rule, active = well fitted curve in the direction sought with a large enough effect; inconclusive = small, poorly fitted or top-dose-only effect, or another doubt; inactive = no such curve, though single readings can be large; an effect the other way counts as inactive or inconclusive.

SMILES | VP16 counter | RORgamma inh | Six1-Eya2 inh | CtBP-E1A inh | p53 reactivation
CCN(CC(=O)Nc1cccc(F)c1)Cc1nc2ccccc2c(=O)[nH]1 | u | u | -16 | 16 | -6%
CCOCCCNC(=O)CCc1ccc(-n2cnc3cccnc32)cc1 | 4% | -8% | 0 | 0 | -4%
Cc1ccc(C=NNC(=O)C(=O)Nc2ccc(Cl)c([N+](=O)[O-])c2)cc1 | x | x | -2 | 7 | x
Cc1ccccc1CSCCNC(=S)Nc1ccccc1 | 7.1µM* | 2.2µM* | -7 | -11 | 18%
COc1ccc(CCNC(=O)c2cc3c(=O)n4ccccc4nc3n(Cc3ccco3)c2=N)cc1OC | -7% | -18% | -9 | x | -1%
CC(=O)Oc1ccc(N(C(C)=O)S(=O)(=O)c2cccs2)c2ccccc12 | u | 20µM* | -23 | -13 | -15%
O=C(O)c1cccc(-n2cccc2/C=C2/NC(=O)N(c3cccc(Cl)c3)C2=O)c1 | -4% | 15% | -22 | -22 | 5%
O=S(=O)(c1ccccc1)N1N=C(c2ccc(O)cc2)CC1c1ccco1 (configuration not stated) | 20µM* | -20% | 0 | 22 | -9%
COc1ccc(C(=O)N2CCC3(CC2)CN(C(=O)Nc2cccc(C#N)c2)C3)cc1 | -9% | 2% | x | x | x
COc1cc(CN2CCc3ccccc3C2)ccc1O | 3.5µM* | 5.6µM* | 6 | x | -14%
COc1ccc(C(=O)N2CCC3(CCCN(C(=O)NC(C)C)C3)CC2)cc1 | -5% | 13% | x | x | x
COc1ccc(C(=O)N2CCC3(CCN(C(=O)Nc4cccc(C#N)c4)CC3)CC2)cc1 | -4% | 31% | x | x | x
N/C(=N\OC(=O)/C=C/c1ccccc1Cl)c1ccccn1 | -25%[10 µM] | 11µM* | -18 | u | 26%
CCOc1ccc2nc(SC3CC(=O)N(c4ccccc4)C3=O)sc2c1 (configuration not stated) | 13µM* | 10µM* | -5 | 3 | -13%
CCCCCCCCCCn1ccc(=N)cc1 | u | 7.9µM* | 9 | -10 | -13%
O=C(CSc1nnc(SCc2ccccc2)s1)N/N=C/c1c[nH]c2ccccc12 | u | 8.9µM* | -2 | -4 | -2%
CC(C)CC1NC(=O)C(CCCN)NC(=O)C(C(C)C)NC(=O)C2CCCN2C(=O)C(Cc2ccccc2)NC(=O)C(CC(C)C)NC(=O)C(CCCN)NC(=O)C(C(C)C)NC(=O)C2CCCN2C(=O)C(Cc2ccccc2)NC1=O (configuration not stated) | 0.28µM* | 0.089µM* | x | x | x
CCN(CC)c1ccc(N=Nc2ncn[nH]2)cc1 | -26% | -29% | -69* | -74* | -5%
COc1cc(/C=N/Nc2nn3cnnc3c3ccccc23)ccc1O | -28% | -34% | -89* | -89* | 6%
CCN1C(C)=C(C(=O)OC(C)C)C(c2ccccc2Cl)C(C(=O)O)=C1C(=O)O (configuration not stated) | -12% | u | x | x | x
O=C(CNCc1ccco1)Nc1ccc(Oc2ccccc2)cc1 | 0% | 20% | -7 | x | 2%
COc1cccc(C(=O)Nc2nnc(-c3ccc(Cl)cc3)o2)c1 | 1.6µM* | u | -10 | -4 | 16%
S=C(NCC1CCCCC1)Nc1ccc(Oc2ccccc2)cc1 | 5µM* | 2.8µM* | -15 | -5 | 8%
OC1OC[C@H](O)[C@@H](O)[C@@H]1O (some centres not stated) | 0% | 11% | x | x | x
Cc1ccc(C(=O)C(C(=O)/C=C/c2ccccc2)=C2SCCCS2)cc1 | 14µM* | 3.5µM* | -1 | 10 | -28%
SMILES | VP16 counter | RORgamma inh | Six1-Eya2 inh | CtBP-E1A inh | p53 reactivation
CCC(C)NC(=S)Nc1ccc2nc(N3CCOCC3)cc(C)c2c1 (configuration not stated) | u | 10µM* | -7 | x | -4%
O=C1C=C(Nc2ccccc2O)c2ccccc2C1=O | 10µM* | u | u | 12 | -11%
COc1ccccc1C/C(N)=N/OC(=O)c1ccc2c(c1)OCO2 | u | 0.89µM* | 6 | x | u
Cc1ccc(C(=O)NC(=S)N2CCCC2)cc1 | 5µM* | 0.89µM* | 3 | -21 | -11%
C[C@@H]1CN([C@@H](C)CO)C(=O)CCCn2nncc2CO[C@H]1CN(C)S(=O)(=O)c1ccc(-c2ccccc2)cc1 | x | x | -25 | -3 | x
CCOc1ccccc1C(=O)N/N=C/c1cccc2cccnc12 | u | 5µM* | u | u | -4%
CCOc1ccccc1NC(=O)/C=C/C(N)=O | 5.6µM* | 4.5µM* | 6 | 6 | -10%
Cn1c(CNC(=O)CCNC(=O)c2ccc(F)c(F)c2)cc(=O)n(C)c1=O | -13% | 6% | 5 | -8 | -2%
Cc1ccccc1CSc1ccc(S(=O)(=O)N2CCCC2)cn1 | x | x | 14 | 7 | -4%
COCc1[nH]nc2c1C(c1c(F)cccc1Cl)C(C#N)=C(N)O2 (configuration not stated) | 18µM* | u | 9 | -3 | -1%
Cc1ccc2scc(CN3CCCC3)c2c1 | x | x | -3 | 5 | x
O=C(CCCN1C(=O)/C(=C\c2ccccc2)SC1=S)Nc1ccc(O)cc1 | 1.8µM* | 2µM* | -21 | u | 2%
Cc1ccc(S(=O)(=O)N[C@@H](Cc2ccccc2)C(=O)CCl)cc1 | 16µM* | u | -14 | 0 | -9%
Cc1cccc(Nc2c3c(nc4ncnn24)CCC3)c1 | -1% | u | 2 | x | -2%
CN(C)c1ncc2nc(-c3cc(F)cc(F)c3)c(=O)n(CCc3ccccc3)c2n1 | -6% | 2% | x | x | x
CCc1cc(-c2n[nH]c(C)c2Oc2ccc(C(C)C)cc2)c(O)cc1O | u | 7.1µM* | -9 | -3 | -4%
Cc1ccc(C)c(-c2nnc(NC(=O)Cc3ccccc3)o2)c1 | 1.1µM* | 1µM* | 21 | x | 7%
CN(Cc1ccco1)c1ncncc1-c1ccc2c(c1)OCO2 | -9% | -16% | x | x | x
CCN(CC)c1ccc(/C=N\NC(=O)c2cccc3cc[nH]c23)cc1 | 18µM* | 7.1µM* | -23 | -5 | 13%
OC(Cc1ccccc1Br)c1ncc(-c2cccc(C(F)(F)F)c2)[nH]1 (configuration not stated) | x | x | -12 | -12 | x
Cc1ccc2nc(NC(=O)c3ccccc3F)sc2c1 | 7.1µM* | 1.3µM* | 4 | 4 | -7%
NC(=O)c1ccccc1NC(=O)c1ccccc1Cl | 15% | 9% | -14 | x | 11%
COc1ccc(NS(=O)(=O)c2cc(NC(=O)[C@@H](NC(=O)c3ccccc3)C(C)C)ccc2C)cc1 | -20% | u | -11 | -5 | -16%
